Only a selection was taken, and hits are over-represented in it overall.
CBX7 inh: CBX7 chromodomain binding inhibitors, primary screen, biochemical, AlphaScreen. hit rate 1.1% among 66,000. normalised signal (fraction of DMSO) (concentration not given with the values). AlphaScreen His6-CBX7 / biotin-H3K27me3 peptide binding; stronger effect = lower value. Chromobox protein homolog 7 (Homo sapiens), O95931; in the data active means normalised signal below about 0.5
Target sequence (O95931 whole entry, looked up): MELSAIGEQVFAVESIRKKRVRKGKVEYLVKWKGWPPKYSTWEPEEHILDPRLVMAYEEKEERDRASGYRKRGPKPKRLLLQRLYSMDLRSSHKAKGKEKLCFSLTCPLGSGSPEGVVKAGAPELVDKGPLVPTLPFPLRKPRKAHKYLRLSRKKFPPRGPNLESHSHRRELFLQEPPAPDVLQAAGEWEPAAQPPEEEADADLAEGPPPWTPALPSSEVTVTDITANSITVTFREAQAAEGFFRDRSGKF
Hits are given with their value; 0 = inactive.

SMILES	CBX7 inh
COc1ccc2[nH]c(C)c(CCNCc3nc[nH]c3C)c2c1	0.0075
Cc1cc(NC(=O)CCc2nc(C3=CCN(C)CC3)no2)no1	0
CCOC(=O)C1(c2ccccc2)CCN(CCC(=O)Nc2ccc(OCc3ccccc3)cc2)CC1	0
CCOC(=O)C1(c2ccccc2)CCN(CC(=O)Nc2cccc(Cl)c2)CC1	0.35
CCOC(=O)N1CCC(Nc2c(N3CC4CC(C3)c3cccc(=O)n3C4)c(=O)c2=O)CC1 (centres undefined)	0
CCCCc1ncc(CNCCc2c(C)[nH]c3ccc(OC)cc23)[nH]1	0
COc1cc2c(cc1OC)C(C(=O)Nc1ccc3c(c1)OCCO3)C1CCCCN1C2=O (centres undefined)	0
COc1ccc2[nH]c(C)c(CCNCc3cccc4ccccc34)c2c1	0
COc1ccc(CNCCc2c(C)[nH]c3ccc(OC)cc23)c(F)c1	0
O=c1c2ccccc2nc(/C=C\c2cccc(F)c2)n1-c1cccc(C(F)(F)F)c1	0
CCOC(=O)c1c(C)n(Cc2ccccc2)c2cc(Br)c(O)c(CN3CCCCC3)c12	0
CC1N=C(c2ccccc2F)c2cc(Cl)ccc2N(CC(=O)Nc2ccc(N(C)C)cc2)C1=O (centres undefined)	0.27
COc1ccc2[nH]c(C)c(CCNCc3ccc(F)cc3)c2c1	0
CN(C)c1ccc(C2SCC(=O)Nc3c2c(-c2ccccc2)nn3-c2ccccc2)cc1 (centres undefined)	0.42
CCOC(=O)C1(c2ccccc2)CCN(CC(=O)Nc2cc(Cl)ccc2OC)CC1	0
COc1ccc2[nH]c(C)c(CCNCc3ccc4ccccc4n3)c2c1	0
COc1ccc2[nH]c(C)c(CCNCc3ccc(F)cc3F)c2c1	0
COc1ccc2[nH]c(C)c(CCNCc3cccc(F)c3)c2c1	0
FC(F)Oc1ccc(C2NCc3ccccc3-n3cccc32)cc1 (centres undefined)	0
O=C1CSC(c2ccc(Cl)cc2)c2c(-c3ccccc3)nn(-c3ccccc3)c2N1 (centres undefined)	0

Bioassay records (PubChem)
